ALOX12 inh = ALOX12 (human) lipoxygenase inhibition; purified 12hLO, xylenol orange hydroperoxide absorbance; AID 1671190; hit rate 1.1% among 580,000; Potency, µM (titrated, usually from 108 µM), usual class: inhibitors; P18054
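Purified human 12hLO (150 nM final) in 25 mM Hepes, 0.01% Triton X-100, pH 7.0 was preincubated 15 min at room temperature with compound. Then 40 uM arachidonic acid was added, 30 min. Hydroperoxide was read by Fe-XO absorbance ratio 573/405 nm.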
G9a block = G9a (human) methyltransferase inhibition; G9a H3K9 monomethylation, AlphaScreen, 2 h; Q96KQ7; Potency, µM (series often up to 102 µM), hits mostly inhibitors; hit rate 8.8% among 350,000; further: nearly all actives have a fitted effect of over 75% in size
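AlphaScreen detection with an anti-monomethyl H3K9 antibody quantified product after a 2 h room-temperature reaction containing 500 nM biotinylated H3K9 peptide, 20 µM SAM and 20 nM enzyme, which had been preincubated 15 min with compound.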
JMJD2A Tudor = blocks the human JMJD2A Tudor domain | AlphaScreen JMJD2A-Tudor / H3K4me3 peptide binding | hit rate 4.4% among 390,000 | O75164 | Potency, µM (titrated, usually from 114 µM), hits mostly inhibitors; further: nearly all actives have a fitted effect of over 50% in size
HP1b chromo inh = inhibitors of HP1-beta chromodomain binding to methylated histone tails | Potency, µM (series often up to 114 µM), most hits filed as inhibitors | AID 540317 | AlphaScreen HP1-beta / biotin-H3K9me3 peptide binding | hit rate 0.56% among 390,000; further: nearly all actives have a fitted effect of over 70% in size
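AlphaScreen: HP1-beta (50 nM) preformed 30 min with biotin-H3(1-18)K9me3 peptide (50 nM) in PBS pH 7.4, 0.01% Tween-20. Compound added for 30 min at RT, then streptavidin donor/nickel chelate acceptor beads (10 ug/mL) for 30 min.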
PLK1 PBD inh = inhibitors of human PLK1 polo-box domain binding | P53350 | Plk1 PBD binding of FITC phosphopeptide, fluorescence polarization | Potency, µM, actives largely listed as inhibitors | hit rate 2.8% among 360,000 | AID 720504; further: series mostly up to about 57 µM; nearly all actives have a fitted effect of over 65% in size
BAZ2B inh = inhibitors of human BAZ2B bromodomain | AlphaScreen BAZ2B-H3K14Ac peptide displacement | Q9UIF8 | AID 504333 | hit rate 4.4% among 360,000 | Potency, µM (highest dose often 114 µM), hits mostly inhibitors; further: nearly all actives have a fitted effect of over 60% in size
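AlphaScreen luminescence quantifies BAZ2B engagement of H3K14Ac peptide; the protein and biotinylated peptide are both at 50 nM final, buffer PBS pH 7.4 with 0.01% Tween-20, all steps at room temperature.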
Numbers stand for hits; [ ] = remark or other dose. This is a sample that favours compounds with a hit; in the whole collection about 9% have one here. The call rests on the fitted dose curve; in most records, active means well fitted curve in the direction sought with a large enough effect; inconclusive means small, poorly fitted or top-dose-only effect, or another doubt; inactive means no such curve, though single readings can be large; an effect the other way counts as inactive or inconclusive.

For CN(C)c1ccc(C(CNC(=O)c2ccccc2Cl)N2CCc3ccccc32)cc1 (stereo unspecified) the results were ALOX12 inh inactive, G9a block 14µM, JMJD2A Tudor 18µM, HP1b chromo inh inconclusive and BAZ2B inh 13µM.
`CCN1CCN(c2nc3ccccc3nc2C(C#N)S(=O)(=O)c2cccc(C)c2)CC1` (stereo unspecified) gave ALOX12 inh 14µM.
Screening COc1cc(/C=C2\C(=O)N(CCC#N)N=C2C)c(Br)cc1OC(C)C returned ALOX12 inh inactive, G9a block inactive, JMJD2A Tudor inactive, HP1b chromo inh inactive, PLK1 PBD inh 1.7µM and BAZ2B inh inactive.
`Cc1ccc(CNC(=O)Nc2ccc(OC(F)(F)F)cc2)n1C` gave ALOX12 inh inconclusive, G9a block 50µM, JMJD2A Tudor inactive, HP1b chromo inh inactive, PLK1 PBD inh inactive and BAZ2B inh inconclusive.
CC/C(=C/c1sc2ccc(C)cc2[n+]1CCCS(=O)(=O)[O-])SC was read as ALOX12 inh inactive, G9a block 44.7µM, JMJD2A Tudor inactive, HP1b chromo inh inactive, PLK1 PBD inh inactive and BAZ2B inh inconclusive.
For CC(=O)N1CCCN(C(=O)Cc2nc(-c3cccs3)oc2C)CC1 the results were ALOX12 inh inactive.
`Cc1cc(C)nc(N/N=C/c2sccc2C)n1` gave ALOX12 inh inactive, G9a block inactive, JMJD2A Tudor 13µM, HP1b chromo inh inactive, PLK1 PBD inh 19µM and BAZ2B inh inactive.
For Cc1onc(C(=O)Nc2sc3c(c2C#N)CCCC3)c1[N+](=O)[O-] the results were ALOX12 inh inconclusive, G9a block 45µM, JMJD2A Tudor inactive, HP1b chromo inh inactive, PLK1 PBD inh 27µM and BAZ2B inh inactive.
CCCc1ccccc1OCCNC(C)=O was read as ALOX12 inh inactive, G9a block inactive, JMJD2A Tudor 16µM, HP1b chromo inh inactive, PLK1 PBD inh 3.4µM and BAZ2B inh inactive.
`CCn1nc(C(=O)OCC(=O)Nc2ncc(Cl)c(C)c2Cl)c2ccccc2c1=O` gave ALOX12 inh inconclusive, G9a block 50.1µM, JMJD2A Tudor inconclusive, HP1b chromo inh inactive, PLK1 PBD inh inactive and BAZ2B inh inconclusive.
`COc1ccccc1CC1CC(=O)N(c2ccc([N+](=O)[O-])cc2)C1=O` (stereo unspecified) gave ALOX12 inh inactive and PLK1 PBD inh inactive.
COc1ccccc1OCC(=O)N1CCCC(Nc2ccc(C)c(C)c2)C1 (stereo unspecified) was read as ALOX12 inh inactive, JMJD2A Tudor inconclusive, HP1b chromo inh inactive, PLK1 PBD inh inactive and BAZ2B inh inconclusive.
`CC(C)N(C(=O)CSc1nnc(C2CC2)n1C1CC1)c1ccccc1` gave ALOX12 inh inactive, G9a block 50.1µM, JMJD2A Tudor inactive, HP1b chromo inh inactive, PLK1 PBD inh inactive and BAZ2B inh inactive.
Screening COc1ccccc1Oc1c(CCC(=O)NCC(C)C)c(C)nn1-c1ccc(F)cc1 returned ALOX12 inh inactive.
`Cc1ccc(NC(=O)c2nn(-c3ccccc3)c(=O)c3ccccc23)c(F)c1` gave ALOX12 inh inactive.
Screening C/C(=N\Nc1cc(C(F)(F)F)ccc1Cl)c1ccncc1 returned ALOX12 inh inconclusive, G9a block 40µM, JMJD2A Tudor inactive, HP1b chromo inh inactive, PLK1 PBD inh inactive and BAZ2B inh inactive.
O=C1CCCC/C1=C/Nc1ccc2c(c1)OCO2 was read as ALOX12 inh inconclusive, G9a block 35µM, JMJD2A Tudor inactive, HP1b chromo inh inactive, PLK1 PBD inh inactive and BAZ2B inh inconclusive.
`CC(=O)N1c2ccc(S(=O)(=O)NCC3CCC(C(=O)NC4CCCCC4C)CC3)cc2CC1C` (stereo unspecified) gave ALOX12 inh inactive, G9a block inactive, JMJD2A Tudor inconclusive, HP1b chromo inh inactive, PLK1 PBD inh 27µM and BAZ2B inh inactive.
Screening CNS(=O)(=O)c1cn(CC(=O)Nc2ccc(F)cc2F)cc1S(=O)(=O)NC returned ALOX12 inh inactive, G9a block inactive, JMJD2A Tudor inactive, HP1b chromo inh inactive and BAZ2B inh inactive.
COC(=O)C[C@@H]1C=C[C@@H](NC(=O)Nc2cccc(F)c2)[C@@H](CO)O1 was read as ALOX12 inh inconclusive and PLK1 PBD inh inactive.
Screening COc1ccccc1C(=O)OCC(=O)c1ccc(CNC(C)=O)s1 returned ALOX12 inh inactive, JMJD2A Tudor inactive, HP1b chromo inh inactive and PLK1 PBD inh inactive.
`CCC1CN(CCNC(=O)c2cc(C(C)C)nn2C)Cc2cc(OC)ccc2O1` (stereo unspecified) gave ALOX12 inh inactive.
For CN(CC(=O)Nc1ccc(Cl)cc1)C(=O)COc1cccc(F)c1 the results were ALOX12 inh 40µM.
Screening COc1ccc(/C=N/n2c(-c3n[nH]c4c3CCC4)n[nH]c2=S)cc1 returned ALOX12 inh inconclusive, G9a block 1.6µM, JMJD2A Tudor 10µM, HP1b chromo inh inactive, PLK1 PBD inh inactive and BAZ2B inh inactive.
Screening Cc1cc2n(n1)C(c1ccccc1)Nc1ccccc1-2 (stereo unspecified) returned ALOX12 inh inactive, G9a block inactive, JMJD2A Tudor inactive, HP1b chromo inh inactive, PLK1 PBD inh inactive and BAZ2B inh inactive.
`COC(=O)N1CCCCC1c1cc(C(=O)N2CCOCC2)no1` (stereo unspecified) gave ALOX12 inh inactive and PLK1 PBD inh inactive.
For COc1ccc(CNCc2cn(-c3cccc(F)c3)nc2-c2ccc(C)o2)cc1 the results were ALOX12 inh 45µM, G9a block 45µM, JMJD2A Tudor inconclusive, HP1b chromo inh inactive, PLK1 PBD inh inactive and BAZ2B inh inconclusive.
For Cc1nc2cc(N3CCCCC3)c(NC(=O)c3cccnc3)cc2c(=O)n1Cc1ccccc1 the results were ALOX12 inh inactive, G9a block inactive, JMJD2A Tudor inactive, HP1b chromo inh inactive, PLK1 PBD inh inactive and BAZ2B inh inactive.
Screening CC(=O)Nc1ccc(N/C=C/C(=O)c2ccco2)cc1 returned ALOX12 inh inactive, G9a block inconclusive, JMJD2A Tudor inactive, HP1b chromo inh inactive, PLK1 PBD inh inactive and BAZ2B inh inconclusive.
O=C(O)c1ccccc1Nc1cc(Cl)ccc1C(=O)O was read as ALOX12 inh inactive[12.5 µM].
For CC(=O)Cc1cc2cc([N+](=O)[O-])ccc2oc1=O the results were ALOX12 inh inactive, G9a block inactive, JMJD2A Tudor inactive, HP1b chromo inh inactive, PLK1 PBD inh inactive and BAZ2B inh inactive.
O=C(NC(=S)NNC(=O)c1ccco1)c1ccc(Br)cc1 was read as ALOX12 inh 28.2µM, G9a block 22.4µM, JMJD2A Tudor inactive, HP1b chromo inh inactive, PLK1 PBD inh inactive and BAZ2B inh inactive.

From PubChem
